The record followed here is PubChem BioAssay (NCI).

Experiment [1] in a line: NCI Yeast Anticancer Drug Screen. Data for the rad50 strain (AID 155).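 Also: 0% = growth of vehicle-only cultures of the same strain.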 The note with it: S. cerevisiae rad50 strain growth inhibition; at 50.0 µM; active compounds read high. Summed up:
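DNA repair mutant yeast, compound exposure, growth read-out; inhibition is taken relative to vehicle.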

The nature of experiment [2]: NCI Yeast Anticancer Drug Screen. Data for the mec2-1 strain (AID 157). The note with it: S. cerevisiae mec2-1 strain, at 50.0 µM, active compounds read high. An outline of the steps: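 Test agents were screened against the mec2-1 yeast strain, with defined DNA repair or cell cycle alteration. Growth was scored as inhibition against vehicle-only controls.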
Experiment [3] can be described thus: NCI Yeast Anticancer Drug Screen. Data for the sgs1 mgt1 strain (AID 161).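 Also: 0% = growth of cultures given vehicle only.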 The note with it: S. cerevisiae sgs1 mgt1 strain, at 50.0 µM, active compounds read high. An outline of the steps:
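Read-out: growth inhibition vs vehicle controls. Cells: mutant yeast strain deficient in DNA damage repair.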

A short description of experiment [4]: NCI Yeast Anticancer Drug Screen. Data for the cln2 rad14 strain (AID 165).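 Also: 0% = growth equal to vehicle treated cultures.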 The note with it: S. cerevisiae cln2 rad14 strain, at 50.0 µM, active compounds read high. Summed up:
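Growth of compound-exposed yeast (cln2 rad14 genotype) measured and expressed as inhibition relative to vehicle.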

Experiment [5] can be described thus: NCI Yeast Anticancer Drug Screen. Data for the bub3 strain (AID 167). The note with it: S. cerevisiae bub3 mutant strain, at 50.0 µM, active compounds read high. An outline of the steps:
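In this screen, a yeast mutant lacking normal mitotic checkpoint function is challenged with compound. Relative growth versus vehicle gives the inhibition value.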

A short description of experiment [6]: NCI Yeast Anticancer Drug Screen. Data for the mlh1 rad18 strain (AID 175). The note with it: S. cerevisiae mlh1 rad18 strain growth inhibition; at 50.0 µM; active compounds read high. Summed up:
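In this whole-cell yeast screen, a strain with altered DNA damage repair is challenged with compound, and its growth is measured against matched vehicle-treated controls.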

“And” between values parts separate entries of the source, which are not always exact repeats. Equal values may be shown once. The panel holds about 79,000 compounds, 15% with a hit somewhere; the sample as a whole holds those more often. Unmarked numbers belong to inactive results. The source made the active and inactive calls. Rule as the data show it: active = growth inhibition above about 70%; inactive = the rest.

Consider `CC(C)OC(N)=O`, for which the growth inhibition in experiment [1] is -2.35%; in experiment [2], -24.9%; in experiment [3], 29.2%; in experiment [4], 13.6%; in experiment [5] it was -21%; in experiment [6], -6.85%.

In the case of `[C-]#[O+].[C-]#[O+].[C-]#[O+].[C-]#[O+].[Cr].c1ccc([PH+](c2ccccc2)c2ccccc2)cc1.c1ccc([PH+](c2ccccc2)c2ccccc2)cc1`, the growth inhibition in experiment [1] is -4.4%; in experiment [2], 8.05%; in experiment [3] it was -8.95%; in experiment [4], -3.35%; in experiment [5], -5.4%; in experiment [6], -1.55%.

For `CCCCOS(C)(=O)=O`, the growth inhibition in experiment [1] was 19.6%; in experiment [2] it was -13.8%; in experiment [3], 22.4%; in experiment [4], 5.8%; in experiment [5], 21.4%; in experiment [6], 29.4%.

On to `COc1cccc(/C=N/[N-]C(=O)c2ccncc2)c1[O-].[Ni+2].[OH3+]`, for which the growth inhibition was -14.6% in experiment [1]; -4.05% in experiment [2]; -12.1% in experiment [3]; 18.1% in experiment [4]; -12.2% in experiment [5]; -14.2% in experiment [6].

In the case of `CC1NC1c1ccccc1` (stereo unspecified), the growth inhibition is -13.6% in experiment [1]; -29.3% in experiment [2]; -6.85% in experiment [3]; -20.4% in experiment [4]; -11.8% in experiment [5]; -19.4% in experiment [6].

Turning to `O=S(=O)(c1ccc(O)cc1)c1ccc(O)cc1`, the growth inhibition is -5.25% and 0.75% in experiment [1]; -2.8% and -7.6% in experiment [2]; -3.75% and -4.95% in experiment [3]; -11.7% and -36.2% in experiment [4]; 1.85% and -8.15% in experiment [5]; 2.55% and -4.05% in experiment [6].

`CO[C@H]1Nc2c(ccc(C)c2O)C(=O)N2C=C(/C=C/C(N)=O)C[C@@H]12`: the growth inhibition is 89.2% (active) in experiment [1]; 91.5% (active) in experiment [2]; 90% (active) in experiment [3]; 90.2% (active) in experiment [4]; 90.3% (active) in experiment [5]; 87.3% (active) in experiment [6].

As to `NC(=NCCCC(NCc1ccccc1)C(=O)O)N[N+](=O)[O-]` (stereo unspecified), the growth inhibition is 16.3% in experiment [1]; 17.6% in experiment [2]; 16.6% in experiment [3]; 16.9% in experiment [4]; 6.85% in experiment [5]; 16.1% in experiment [6].

Regarding `NC1(O)C(=O)NC(=O)NC1=O`, the growth inhibition was -21.4% in experiment [1]; -30% in experiment [2]; -18.9% in experiment [3]; -28.1% in experiment [4]; -4.05% in experiment [5]; 5.85% in experiment [6].

`COC(C(=O)C(O)C(C)O)C1Cc2cc3cc(OC4CC(OC(C)=O)C(OC5CC(O)C(OC)C(C)O5)C(C)O4)cc(O)c3c(O)c2C(=O)C1OC1CC(OC2CC(OC3CC(C)(O)C(OC(=O)C(C)C)C(C)O3)C(O)C(C)O2)C(O)C(C)O1` (stereo unspecified): the growth inhibition was 1.55% and 17.7% in experiment [1]; -5.45% and 28.8% in experiment [2]; -24.6% and 17.3% in experiment [3]; 52.5% and 58% in experiment [4]; -19.4% and 35.5% in experiment [5]; 1.2% and 17.1% in experiment [6].

For `CCC[CH2][Sn]([CH2]CCN(C)C)([CH2]CCN(C)C)[CH2]CCN(C)C`, the growth inhibition is 38.5% in experiment [1]; 8.4% in experiment [2]; 12.8% in experiment [3]; 15.2% in experiment [4]; -1.95% in experiment [5]; 28.2% in experiment [6].

Take `Cc1cccc(N2C(=O)C3C(C2=O)C2(Cl)C(Cl)=C(Cl)C3(Cl)C2(Cl)Cl)c1C` (stereo unspecified): the growth inhibition in experiment [1] was 88.2% (active); in experiment [2], 48.6%; in experiment [3], 50.5%; in experiment [4], 57%; in experiment [5] it was 65.6%; in experiment [6], 56%.

As to `O=c1nc2n(CCN(CCCl)CCCl)c3cc(Cl)c(Cl)cc3nc-2c(=O)[nH]1`, the growth inhibition in experiment [1] is 38%; in experiment [2], -1.65%; in experiment [3], 45%; in experiment [4], 34.6%; in experiment [5], 3.65%; in experiment [6], 26.4%.

Consider `C=C1CC2CC[C@@]34CC5O[C@@H]6C(O[C@H]7CC[C@H](CC(=O)OC8C(C)C9OC%10C[C@]%11(C[C@@H]%12O[C@]%13(CC(C)[C@@H]%14O[C@H](C(O)CC(O)CO)C[C@@H]%14O%13)CC(C)[C@@H]%12O%11)OC%10CC9O[C@H]8C[C@H]8OC(CC[C@@H]1O2)C[C@@H](C)C8=C)OC7[C@@H]6O3)[C@H]5O4` (stereo partly specified), for which the growth inhibition in experiment [1] is 87.3% (active); in experiment [2] it was 91.1% (active); in experiment [3] it was 90.6% (active); in experiment [4], 83.7% (active); in experiment [5], 91.1% (active); in experiment [6], 69.8%.

Take `COP(=O)(OC)/C(=C/c1c[nH]c2ccccc12)C(=O)O`: the growth inhibition is -12.7% in experiment [1]; -71.6% in experiment [2]; -55.9% in experiment [3]; -34.9% in experiment [4]; -20.7% in experiment [5]; -32.2% in experiment [6].

Regarding `Cc1cc(N(CCCl)CCCl)ccc1CN1CCCN(Cc2ccc(N(CCCl)CCCl)cc2C)C1c1cc(O)cc(Br)c1`, the growth inhibition in experiment [1] was 43%; in experiment [2] it was 24.5%; in experiment [3], 35.4%; in experiment [4] it was -2.55%; in experiment [5] it was 9.3%; in experiment [6], 37.9%.

`NCCN.NCCN.O=C([O-])CCl.O=C([O-])CCl.[Co+3].[O-][Cl+3]([O-])([O-])[O-]`: the growth inhibition in experiment [1] was -23.8%; in experiment [2], 3.45%; in experiment [3], -43.2%; in experiment [4], 8.4%; in experiment [5], -18.5%; in experiment [6], -9%.

On to `C[Si](C)(C)C#CC#C[Si](C)(C)C.[Ni].[Ni].[Ni].[Ni].[c-]1[c-][c-][cH-][c-]1.[c-]1[c-][c-][cH-][c-]1.[c-]1[c-][c-][cH-][c-]1.[c-]1[c-][c-][cH-][c-]1`, for which the growth inhibition in experiment [1] was 11.7%; in experiment [2] it was 5.5%; in experiment [3], -5.05%; in experiment [4], 9.2%; in experiment [5], -2.85%; in experiment [6], -5.85%.

With `CC12C(=O)C(C)(C(c3ccccc3)=C1c1ccccc1)C1(C#N)NC21C#N` (stereo unspecified), the growth inhibition in experiment [1] is 14.9%; in experiment [2], 2.65%; in experiment [3], 22.8%; in experiment [4] it was 18.2%; in experiment [5], 13.8%; in experiment [6], 40%.

Take `CCCCC1CN1C(=N)OCC` (stereo unspecified): the growth inhibition in experiment [1] is 6.65%; in experiment [2], -0.6%; in experiment [3], 15.4%; in experiment [4] it was 59.1%; in experiment [5], 0.9%; in experiment [6], 29.1%.

`CCOC(=O)C(=O)C1CCNC1=O` (stereo unspecified): the growth inhibition was 9.2% in experiment [1]; 3.35% in experiment [2]; -4.45% in experiment [3]; -0.25% in experiment [4]; -3.65% in experiment [5]; 24.5% in experiment [6].
